17 molecules from ChEMBL document CHEMBL1961873, “Compounds: GSK PKIS; Assays: Nanosyn kinase panel” (2012) can be followed below.

As a reminder, the inhibition is the relative decrease from the control value, in per cent.

Structures are written as SMILES.

The target in assay [1] is RAC-alpha serine/threonine-protein kinase (Homo sapiens) (UniProt P31749). The conditions noted are these: at 0.1 µM.
For assay [2] the target is unchanged. The note with it: at 1 µM.
Assay [3] addresses RAC-beta serine/threonine-protein kinase (Homo sapiens) (UniProt P31751). The note with it: at 0.1 µM.
The target is the same in assay [4]. The note with it: at 1 µM.
Assay [5] concerns the target RAC-gamma serine/threonine-protein kinase (Homo sapiens) (UniProt Q9Y243). The conditions noted are these: at 0.1 µM.
For assay [6] the target is unchanged. The note with it: at 1 µM.
Assay [7] concerns the target G protein-coupled receptor kinase 6 (Homo sapiens) (UniProt P43250). The note with it: at 0.1 µM.
For assay [8] the target is unchanged. The conditions noted are these: at 1 µM.
For assay [9], the target named is T1, Rhodopsin kinase GRK7 (Homo sapiens) (UniProt Q8WTQ7).
T1 sequence (whole entry): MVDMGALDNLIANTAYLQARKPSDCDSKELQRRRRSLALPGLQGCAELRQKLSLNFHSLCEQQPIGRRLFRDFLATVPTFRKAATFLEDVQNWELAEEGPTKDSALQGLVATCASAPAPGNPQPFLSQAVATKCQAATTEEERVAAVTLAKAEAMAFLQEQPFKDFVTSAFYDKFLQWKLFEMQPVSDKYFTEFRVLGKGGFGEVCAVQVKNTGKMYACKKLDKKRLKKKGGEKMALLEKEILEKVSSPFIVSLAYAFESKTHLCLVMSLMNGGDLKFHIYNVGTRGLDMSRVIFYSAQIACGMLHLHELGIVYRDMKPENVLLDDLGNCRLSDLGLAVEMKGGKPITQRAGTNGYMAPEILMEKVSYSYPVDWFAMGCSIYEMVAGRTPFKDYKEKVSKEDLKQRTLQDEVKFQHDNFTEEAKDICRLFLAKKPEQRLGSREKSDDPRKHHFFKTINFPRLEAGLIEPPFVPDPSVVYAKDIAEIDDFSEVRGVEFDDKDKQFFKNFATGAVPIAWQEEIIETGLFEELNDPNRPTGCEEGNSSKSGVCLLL
The conditions noted are these: at 0.1 µM.

Assay [10] concerns the target T1, Rhodopsin kinase GRK7 (Homo sapiens). The conditions noted are these: at 1 µM.

RAC-gamma serine/threonine-protein kinase (Homo sapiens), sequence (Q9Y243 whole entry): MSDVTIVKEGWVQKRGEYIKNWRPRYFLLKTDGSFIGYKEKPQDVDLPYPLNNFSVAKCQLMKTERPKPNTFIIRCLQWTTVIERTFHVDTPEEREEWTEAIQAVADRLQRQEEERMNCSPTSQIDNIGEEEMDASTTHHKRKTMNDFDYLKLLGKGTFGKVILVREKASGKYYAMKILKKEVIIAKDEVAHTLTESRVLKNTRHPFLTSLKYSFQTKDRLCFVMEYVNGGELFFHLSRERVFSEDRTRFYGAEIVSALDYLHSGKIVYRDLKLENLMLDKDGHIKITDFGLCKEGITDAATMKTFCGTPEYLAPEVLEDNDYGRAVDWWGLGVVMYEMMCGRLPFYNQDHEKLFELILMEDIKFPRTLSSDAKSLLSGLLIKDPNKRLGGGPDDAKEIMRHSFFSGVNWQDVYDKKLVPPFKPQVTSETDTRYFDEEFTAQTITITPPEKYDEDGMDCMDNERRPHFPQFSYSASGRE
RAC-beta serine/threonine-protein kinase (Homo sapiens), sequence (P31751 whole entry): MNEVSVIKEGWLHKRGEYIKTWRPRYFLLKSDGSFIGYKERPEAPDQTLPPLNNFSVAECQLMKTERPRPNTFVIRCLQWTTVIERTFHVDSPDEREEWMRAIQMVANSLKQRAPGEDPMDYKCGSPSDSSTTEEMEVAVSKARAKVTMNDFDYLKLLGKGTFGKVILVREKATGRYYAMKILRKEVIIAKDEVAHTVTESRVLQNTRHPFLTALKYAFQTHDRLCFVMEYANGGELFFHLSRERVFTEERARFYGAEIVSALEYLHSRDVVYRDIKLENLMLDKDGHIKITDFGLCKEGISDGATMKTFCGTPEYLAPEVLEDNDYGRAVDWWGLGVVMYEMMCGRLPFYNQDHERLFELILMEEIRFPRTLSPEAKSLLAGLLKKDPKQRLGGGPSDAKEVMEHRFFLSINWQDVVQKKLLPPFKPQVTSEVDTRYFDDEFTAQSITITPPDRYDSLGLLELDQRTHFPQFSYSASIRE
G protein-coupled receptor kinase 6 (Homo sapiens), sequence (P43250 whole entry, looked up): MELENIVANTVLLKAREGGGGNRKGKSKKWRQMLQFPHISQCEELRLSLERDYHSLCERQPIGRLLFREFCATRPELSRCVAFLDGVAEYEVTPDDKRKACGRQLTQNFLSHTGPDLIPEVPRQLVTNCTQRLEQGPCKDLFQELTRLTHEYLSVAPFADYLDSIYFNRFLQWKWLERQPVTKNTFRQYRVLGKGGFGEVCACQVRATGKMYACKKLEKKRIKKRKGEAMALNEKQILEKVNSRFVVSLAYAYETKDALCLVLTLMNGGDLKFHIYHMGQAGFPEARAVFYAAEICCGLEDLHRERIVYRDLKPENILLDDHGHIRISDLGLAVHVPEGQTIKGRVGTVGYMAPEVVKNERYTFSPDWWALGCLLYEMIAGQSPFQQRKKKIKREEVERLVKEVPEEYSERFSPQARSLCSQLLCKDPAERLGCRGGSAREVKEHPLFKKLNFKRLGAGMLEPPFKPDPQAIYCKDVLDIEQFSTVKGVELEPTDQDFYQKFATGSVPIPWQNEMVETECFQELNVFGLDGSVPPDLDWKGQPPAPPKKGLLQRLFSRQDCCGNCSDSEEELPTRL
RAC-alpha serine/threonine-protein kinase (Homo sapiens), sequence (P31749 whole entry): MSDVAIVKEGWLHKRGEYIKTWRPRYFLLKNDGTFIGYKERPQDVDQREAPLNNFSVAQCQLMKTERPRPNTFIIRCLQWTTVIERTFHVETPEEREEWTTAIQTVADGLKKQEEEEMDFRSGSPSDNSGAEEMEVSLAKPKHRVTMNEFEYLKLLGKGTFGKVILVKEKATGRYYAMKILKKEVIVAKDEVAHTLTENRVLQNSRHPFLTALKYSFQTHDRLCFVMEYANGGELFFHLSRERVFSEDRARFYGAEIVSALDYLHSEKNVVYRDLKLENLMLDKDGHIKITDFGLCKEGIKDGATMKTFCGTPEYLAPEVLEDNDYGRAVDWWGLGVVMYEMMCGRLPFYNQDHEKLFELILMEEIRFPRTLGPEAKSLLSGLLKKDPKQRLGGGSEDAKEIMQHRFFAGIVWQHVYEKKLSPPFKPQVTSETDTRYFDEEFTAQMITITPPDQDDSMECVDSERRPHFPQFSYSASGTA

`COc1cc2ncn(-c3cc(OCc4ccccc4C(F)(F)F)c(C(N)=O)s3)c2cc1OC`: the inhibition in [1] was -2.43%; in assay [2] it was -2.44%; in assay [3], -2.6%; in [4] it was -2.54%; in assay [5], -3.14%; in [6], -1.66%. In addition, the inhibition worked out at 0.88% in assay [7], 0.91% in assay [8], 9.69% in assay [9] and 6.72% in assay [10].

Take `COc1cc(C)c(NC(=O)CN(C)C)cc1Nc1nc(Nc2cccc(F)c2C(N)=O)c2cc[nH]c2n1`: the inhibition is 1.35% in assay [1]; 0.96% in assay [2]; 0.81% in assay [3]; 1.17% in assay [4]; 0.86% in [5]; 1.72% in assay [6]. The inhibition is 12.9% in assay [7], 51.2% in [8], 8.5% in assay [9] and 28.1% in assay [10].

With `COc1ccc(-c2ccncc2)cc1C(N)=O`, the inhibition was 0.88% in assay [1]; -0.34% in assay [2]; 0.41% in assay [3]; 2.06% in assay [4]; 1.15% in assay [5]; 2.9% in assay [6]. For the same molecule, the inhibition in [7] was 5.49%; in assay [8], 5.53%; in assay [9] it was 9.86%; in [10] it was 2.23%.

Take `CCCN1CCC=C(c2ccc(Nc3nc(Nc4ccccc4C(N)=O)c4cc[nH]c4n3)c(C)c2)C1`: the inhibition in [1] is 0.97%; in assay [2] it was 1.22%; in [3], 1.3%; in [4] it was 1.5%; in [5] it was -0.2%; in assay [6] it was 5.51%. Further, the inhibition was 6.79% in [7], 31.4% in assay [8], 11.2% in assay [9] and 20.5% in assay [10].

In the case of `Nc1nc(-c2ccccn2)c(-c2ccc3ncccc3n2)s1`, the inhibition in [1] came out at 0.97%; in assay [2], 0.96%; in assay [3], 1.1%; in assay [4] it was 1.5%; in assay [5] it was 1.6%; in assay [6] it was 1.17%. The inhibition in assay [7] was 5.73%; in [8], 1.87%; in assay [9], 1.26%; in [10], -0.58%.

For `CC1=C(C(=O)Nc2ccc3[nH]ncc3c2)C(c2ccc(F)cc2)NC(=O)N1` (stereo not given), the inhibition in [1] was -0.22%; in assay [2] it was 0.8%; in assay [3], 0.33%; in assay [4], 1.45%; in [5], 0.5%; in assay [6], 2.79%. Further, the inhibition was 5.16% in [7], 7.3% in [8], 2.44% in [9] and 6.49% in assay [10].

As for `COc1ccc(-c2coc3ncnc(N)c23)cc1`, the inhibition in [1] was found to be 0.76%; in assay [2], 0.76%; in [3] it was 2.07%; in [4] it was 1.94%; in assay [5], 0.3%; in assay [6] it was 2.05%. Further, the inhibition was determined as 1.34% in assay [7], 1.56% in [8], 3.57% in assay [9] and 9.28% in [10].

In the case of `NS(=O)(=O)c1ccc(N/N=C2\C(=O)Nc3ccc(C(=O)NCCc4c[nH]cn4)cc32)cc1`, the inhibition in [1] was found to be 1.49%; in assay [2], 0.74%; in [3], 3.41%; in assay [4], 1.59%; in [5] it was 1.65%; in assay [6], 2.39%. The inhibition in assay [7] stood at 5.89%; in [8], 9.39%; in [9], 5.2%; in assay [10], 7.5%.

As to `CC1=C(C(=O)Nc2ccc3[nH]ncc3c2)C(c2ccc(Cl)c(Cl)c2)CC(=O)N1` (stereo not given), the inhibition in assay [1] was -0.08%; in [2], 1.46%; in assay [3], 1.11%; in assay [4], 1.63%; in assay [5], 0.95%; in [6], 2.81%. In addition, the inhibition in [7] was 4.25%; in assay [8], 7.35%; in assay [9], -1.63%; in [10], -5.21%.

Consider `O=C1Nc2ccc(C(=O)c3ccco3)cc2C1=Cc1cc(Cl)c(O)c(Cl)c1`, for which the inhibition in [1] worked out at 0.57%; in [2], 1.08%; in assay [3], 1.49%; in assay [4], 0.98%; in assay [5], 1.75%; in assay [6], 0.62%. Moreover, the inhibition in assay [7] came to 29.7%; in assay [8] it was 79.6%; in assay [9] it was 30.6%; in assay [10], 54.8%.

On to `CCn1c(-c2nonc2N)nc2c(C#CC(C)(C)O)nc(CN3CCCC3)cc21`, for which the inhibition in assay [1] worked out at 8.37%; in assay [2], 54.9%; in [3], 10%; in assay [4], 55.5%; in assay [5], 18.8%; in assay [6] it was 78.7%. Further, the inhibition was -2.28% in assay [7], -0.02% in assay [8], -4.34% in assay [9] and 3.4% in [10].

Turning to `CC(=O)Nc1cccc(C#Cc2cncnc2Nc2ccc(OCc3cccc(F)c3)c(Cl)c2)n1`, the inhibition in assay [1] is -0.69%; in assay [2], 0.42%; in [3], -1.3%; in assay [4], -0.21%; in [5], -1.1%; in assay [6], -0.11%. Further, the inhibition was 0.73% in assay [7], 6.19% in assay [8], 1.16% in assay [9] and 11.2% in assay [10].

As for `CCn1c(-c2nonc2N)nc2cncc(C(=O)N3CCNCC3)c21`, the inhibition in [1] worked out at 0.91%; in assay [2] it was 2.57%; in assay [3] it was 2.91%; in assay [4], 2.21%; in [5], 2.05%; in assay [6], 5.1%. Further, the inhibition in assay [7] was determined as 6.32%; in [8], 9.53%; in assay [9] it was 7.48%; in assay [10], 9.01%.

Turning to `CS(=O)(=O)CCN(CC#N)Cc1ccc(-c2ccc3ncnc(Nc4ccc(OCc5cccc(F)c5)c(Cl)c4)c3c2)o1`, the inhibition was -1.63% in assay [1]; -3.32% in [2]; -3.4% in [3]; -2.91% in assay [4]; -3.18% in assay [5]; -0.79% in assay [6]. For the same molecule, the inhibition in assay [7] was found to be 0.99%; in assay [8], 3.25%; in [9], 6.9%; in assay [10] it was 2.37%.

Consider `COc1cc2c(cc1Nc1nc(N3CCc4ccccc43)c3cc[nH]c3n1)N(C(=O)CN(C)C)CC2`, for which the inhibition in assay [1] stood at 1.38%; in assay [2] it was 1.39%; in [3] it was 0.6%; in assay [4], 1.42%; in [5], 1.23%; in [6], 1.23%. Further, the inhibition in [7] was 1.54%; in assay [8], -3.01%; in [9], -0.63%; in assay [10], -6.08%.

Consider `COc1ccc(COc2ccc(Cc3cnc(N)nc3N)cc2OC)cc1`, for which the inhibition was 0.82% in [1]; -0.15% in assay [2]; 0.33% in assay [3]; -0.17% in [4]; 0.61% in assay [5]; 0.93% in assay [6]. Further, the inhibition was -3% in assay [7], -5.27% in [8], 11% in assay [9] and -7.03% in assay [10].

Turning to `CCn1c(-c2nonc2N)nc2ccncc21`, the inhibition is 0.31% in assay [1]; 0.51% in [2]; 0.98% in assay [3]; 1.01% in assay [4]; -0.4% in assay [5]; -0.73% in assay [6]. The inhibition was 0.85% in [7], -3.7% in [8], 0.19% in [9] and 2.02% in [10].
